Measured values published in the supplement of paper PMC6555819.

Legend:
Assay in all cases: PBM binding z-score (relative to random genomic background probes); higher = stronger binding; sequences stand for … in GC…GCGATTGACAGCGTAGAATGAAGG
[1] = system: FXR:RXRa (NR concentration 270 nM, RXRa partner concentration 90 nM)
Method in brief: (§1)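 Random background probes are the reference for binding z-scores. These scores derive from regression-normalized fluorescence on custom Agilent 4×180K protein-binding microarrays incubated 1 h with ligand-free nuclear receptor dimers. Binding was detected with antibodies against each partner (one per run).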

[2] = system: LXRa:RXRa (NR concentration 270 nM, RXRa partner concentration 90 nM)
Method in brief: as §1

[3] = system: LXRa homodimer (NR concentration 270 nM)
Method in brief: as §1

[4] = system: LXRb:RXRa (NR concentration 270 nM, RXRa partner concentration 90 nM)
Method in brief: as §1

[5] = system: LXRb homodimer (NR concentration 270 nM)
Method in brief: as §1

[6] = system: PPARa:RXRa (NR concentration 270 nM, RXRa partner concentration 90 nM)
Method in brief: as §1

[7] = system: PPARg:RXRa (NR concentration 180 nM, RXRa partner concentration 90 nM)
Method in brief: as §1

[8] = system: PPARg:RXRa 270nM:90nM, anti-RXR (NR concentration 270 nM, RXRa partner concentration 90 nM)
Method in brief: as §1

[9] = system: PPARg:RXRa 30nM:10nM, anti-RXR (NR concentration 30 nM, RXRa partner concentration 10 nM)
Method in brief: as §1

[10] = system: PPARg:RXRa 90nM:30nM, anti-RXR (NR concentration 90 nM, RXRa partner concentration 30 nM)
Method in brief: as §1

Row | Sequence | PBM binding z-score [1] | PBM binding z-score [2] | PBM binding z-score [3] | PBM binding z-score [4] | PBM binding z-score [5] | PBM binding z-score [6] | PBM binding z-score [7] | PBM binding z-score [8] | PBM binding z-score [9] | PBM binding z-score [10]
1 | ATCGAAAGGTCGACGAGGTGAGTCTACACCGTTT | 4.73 | 3.39 | -0.244 | 2.47 | 0.381 | 4.55 | 2.93 | 3.2 | 0.846 | 1.9
2 | TCTATTAGTTGATTAAGGCAACCGAAACAGCGGA | 0.785 | 0.541 | 0.0619 | 0.645 | 0.994 | 0.614 | 0.172 | 2.06 | 3.75 | 2.99
3 | CAGGCTAGGTCAGGGCCAGTATAGGAGGAACGTT | 1.56 | 0.779 | -0.274 | 0.278 | -0.895 | 2.06 | 1.39 | 1.07 | -0.194 | 0.297
4 | TTACCAATGTGAGCTGAGGTCGTTGATCCAACTC | 0.612 | 0.222 | -0.15 | 0.408 | -0.727 | 0.851 | -0.119 | 0.638 | 0.496 | 0.42
5 | TCATATAGTTAAACAGGTGAAAGTCCGTAAGTTA | 1.06 | 1.1 | 0.478 | 1.1 | 0.356 | 1.7 | 1.25 | 2.68 | 4.38 | 3.42
6 | CCAGACAGGTGAAAGGTGACTCAGTCTGGTACGC | 1.34 | 1.27 | -0.086 | 1.33 | -0.308 | 4.15 | 6.88 | 6.76 | 5.26 | 7.19
7 | ATCTATAGGTAAAGATAGTTCAGTGAATGCAAAT | 0.466 | 5.29 | 0.591 | 1.55 | 0.423 | 0.82 | 1.09 | 0.484 | 0.425 | 0.604
8 | TTACCAAGGTGAGCTGAGGCCGTTGATCCAACTC | 0.053 | -0.536 | -0.916 | -0.569 | -1.39 | 0.236 | -0.296 | -0.253 | -0.438 | -0.329
9 | CGAACTAGGTCACAACAGGACAGTGAAGGATGAT | 3.29 | 4.76 | 0.422 | 2.17 | 0.119 | 4.65 | 7.81 | 6.57 | 3.9 | 6.22
10 | CCTGCTAGGTCACTGGTCAGCTAAAGCAGCTCGC | 3.06 | 2.12 | -0.0651 | 1.42 | 0.0623 | 3.29 | 3.55 | 4.04 | 1.31 | 3.18
11 | CCGTCTGGGGCATAAGGTTACCATAAGCCAGCCC | 0.562 | 2.1 | -0.402 | 0.847 | -1.32 | 1.78 | 1.29 | 2.07 | 0.233 | 1.54
12 | CCTACTGGGCCAAAAAGGTGATTGATGCCGATAA | -0.195 | -0.147 | -0.405 | -0.234 | -0.963 | 0.761 | 0.56 | 0.945 | -0.119 | 0.309
13 | AGAATGAGGTTAAGATCAGGTAAACAGAATACAT | 2.45 | 4 | -0.00313 | 2.24 | -0.136 | 3.9 | 2.61 | 2.31 | 0.859 | 1.75
14 | CCGACTGGGGCAAGGTTAGCATAACGCACAGCCA | -0.312 | -0.11 | -0.322 | -0.208 | -1.24 | 1.23 | 2.6 | 3.06 | 0.844 | 2.39
15 | TCTTGTATATCAAGCAGGTTAAGAAAGCCTGAGT | 0.234 | 0.335 | 0.0276 | 0.678 | 0.189 | 0.992 | -0.217 | 1.47 | 2.86 | 1.86
16 | ATCTCTAGGTAAAGCTAGTTCAGTGAATGCAAAT | 0.153 | 1.45 | -0.0105 | 0.175 | 0.196 | 0.456 | -0.125 | 0.354 | 0.0636 | 0.224
17 | GGAACGAGGGCAAAGTTTATAGCATCTGTCGACG | 1.77 | 1.29 | 0.174 | 1.19 | -0.358 | 4.45 | 7.54 | 7.55 | 7 | 7.92
18 | AGTCAAAGTTCATCTAGGTAAGGTAAGATATGCT | 6.12 | 6.16 | 5.26 | 4.05 | 1.73 | 5.02 | 6.22 | 6.34 | 3.3 | 5.66
19 | CGTCCAAGGTCAGAGAGGTCAATGAATGCCGAGT | 6.53 | 5.92 | 4.51 | 5.64 | 0.884 | 5.36 | 3.79 | 4.67 | 1.52 | 3.58
20 | ATATGTAGGTTAAGGGTCGTTCAGGTTGGTTCGC | 2.74 | 2.85 | 1.23 | 2.85 | 0.845 | 6.01 | 10.9 | 9.42 | 10.4 | 11
21 | CCTACTGGGCCACGAAAGGTCATTGATTCAGTGA | 3.58 | 5.34 | 4.9 | 4.15 | 0.552 | 4.58 | 4.57 | 5.08 | 2.53 | 4.4
22 | TCATATAGGTAAAGGTTAAAGTCGAACGATATGA | 2.25 | 3.83 | 0.888 | 2.89 | 0.157 | 4.34 | 5.57 | 5.57 | 5.06 | 5.73
23 | CGTAGCAGGCCAATCTGGGTCACTCAAGGCTTGA | 0.309 | 0.88 | -0.711 | 0.262 | -0.737 | 2.6 | 2.21 | 2.03 | -0.188 | 1.08
24 | TCGAGTAGGTTAGAGGCATTCAGAATGGCGTCGA | 0.0736 | -0.18 | -0.53 | -0.336 | -1.72 | 0.422 | 1.22 | 2.66 | 1.4 | 2.27
